SMILES strings stand for the structures. Counter-ions that a name gives are not always drawn.

The first assay has as its system RIVA. Put plainly: growth inhibition by drug plus 177Lu-lilotomab satetraxetan (1 - RLU/untreated control) (fraction); higher = stronger inhibition. To be noted: 100 nM; time (day): 4; 177Lu-lilotomab satetraxetan 0.5 ug/ml. The method, boiled down: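 A radiolabelled anti-CD37 antibody conjugate (~600 MBq/mg) was applied for 18 h at 0.5 µg/ml to RIVA and 1 µg/ml to U-2932 cells, with untreated cells run alongside. All cells were washed and seeded at 3,000 cells/well onto library-printed plates at 10/100 nM (RIVA) or 10/1,000 nM (U-2932). Growth inhibition was based on RealTime-Glo luminescence compared with untreated no-drug wells. Daily reads began on day 3 after 1 h at 37°C, with each value being 1 − RLU/mean of the 48 such wells on that plate.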
With `CCc1c2c(nc3ccc(OC(=O)N4CCC(N5CCCCC5)CC4)cc13)-c1cc3c(c(=O)n1C2)COC(=O)[C@]3(O)CC` [Irinotecan HCl Trihydrate (Campto)], the “growth inhibition by drug plus 177Lu-lilotomab satetraxetan” value (“growth inhibition” below) came to 0.649.

Turning to `S=C(NCc1ccc2c(c1)OCO2)N1CCN(c2ncnc3c2oc2ccccc23)CC1` [Amuvatinib (MP-470)], the “growth inhibition” value was found to be 0.642.

Turning to `COc1ccc2c3n(c(=NC(=O)c4cccnc4)nc2c1OC)CCN3`, the “growth inhibition” value stood at 0.53.

With `C#Cc1cccc(Nc2ncnc3cc(OCCOC)c(OCCOC)cc23)c1` [Erlotinib HCl], the “growth inhibition” value came to 0.81.

As to `Cc1ccc(-c2cc(C(F)(F)F)nn2-c2ccc(S(N)(=O)=O)cc2)cc1` [Celecoxib], the “growth inhibition” value is 0.448.

On to `N#CC[C@H](C1CCCC1)n1cc(-c2ncnc3[nH]ccc23)cn1`, for which the “growth inhibition” value stood at 0.379.

With `CCc1cncnc1N1CCN(Cc2nc3ccc(C(F)(F)F)cc3[nH]2)CC1`, the “growth inhibition” value was found to be 0.55.

As to `CCN(CC)C(=S)SSC(=S)N(CC)CC` [Disulfiram (Antabuse)], the “growth inhibition” value worked out at 0.379.

Regarding `CC(C)[C@H](C(=O)Nc1ccc(C(=O)NO)cc1)c1ccccc1`, the “growth inhibition” value was determined as 0.934.

With `CC(=O)O[C@]1(C(C)=O)CC[C@H]2[C@@H]3C=C(C)C4=CC(=O)CC[C@]4(C)[C@H]3CC[C@@]21C` [Megestrol Acetate], the “growth inhibition” value is 0.522.

For the molecule `COc1cc2ncnc(Nc3cccc(Br)c3)c2cc1OC`, the “growth inhibition” value worked out at 0.482.

Take `N#Cc1ccc(C(c2ccc(C#N)cc2)n2cncn2)cc1` [Letrozole]: the “growth inhibition” value came out at 0.397.

Take `CC(=O)c1c(C)c2cnc(Nc3ccc(N4CCNCC4)cn3)nc2n(C2CCCC2)c1=O`: the “growth inhibition” value was 0.427.

In the case of `COc1cccc2c1C(=O)c1c(O)c3c(c(O)c1C2=O)C[C@@](O)(C(=O)CO)C[C@@H]3O[C@H]1C[C@H](N)[C@H](O)[C@H](C)O1` [Doxorubicin (Adriamycin)], the “growth inhibition” value came out at 0.928.

On to `CC(C)(C)c1[nH]cnc1/C=c1\[nH]c(=O)/c(=C/c2ccccc2)[nH]c1=O` [NPI-2358 (Plinabulin)], for which the “growth inhibition” value amounted to 0.967.

`COc1cc(Nc2ncc3c(n2)-c2ccc(Cl)cc2C(c2c(F)cccc2OC)=NC3)ccc1C(=O)O` [MLN8237 (Alisertib)]: the “growth inhibition” value came to 0.81.

Regarding `O=c1[nH]cc(F)c(=O)[nH]1` [Adrucil (Fluorouracil)], the “growth inhibition” value was 0.483.

Turning to `CC(C)c1ccc(Cn2ccc3c4c(N)nc(NC5CC5)nc4ccc32)cc1`, the “growth inhibition” value was found to be 0.778.

With `CC/C(=C(\c1ccccc1)c1ccc(OCCN(C)C)cc1)c1ccccc1` [Tamoxifen Citrate (Nolvadex)], the “growth inhibition” value was determined as 0.78.

As for `Cn1cc(C2=C(c3ccc(Cl)cc3Cl)C(=O)NC2=O)c2ccccc21`, the “growth inhibition” value was 0.512.

As to `c1ccc(-c2nn3c(c2-c2ccnc4cc(OCCN5CCOCC5)ccc24)CCC3)nc1`, the “growth inhibition” value turned out to be 0.413.

As for `O=C(NCCS(=O)(=O)c1ccc(C(F)(F)F)cn1)c1ccc(Cl)cc1`, the “growth inhibition” value came out at 0.503.

Consider `Cc1ccc(S(=O)(=O)C=CC#N)cc1`, for which the “growth inhibition” value came out at 0.472.

With `CCC1=C[C@@H]2CN(C1)Cc1c([nH]c3ccccc13)[C@@](C(=O)OC)(c1cc3c(cc1OC)N(C)[C@H]1[C@@](O)(C(=O)OC)[C@H](OC(C)=O)[C@]4(CC)C=CCN5CC[C@]31[C@@H]54)C2` [Vinorelbine (Navelbine)], the “growth inhibition” value was 0.978.

On to `Cc1cc(Nc2cc(N3CCN(C)CC3)nc(/C=C/c3ccccc3)n2)n[nH]1`, for which the “growth inhibition” value is 0.353.

On to `CN(N=O)C(=O)N[C@@H](C=O)[C@@H](O)[C@H](O)[C@H](O)CO` [Streptozotocin (Zanosar)], for which the “growth inhibition” value is 0.458.

Still in this assay, the particulars now being: 100 nM; time (day): 5; 177Lu-lilotomab satetraxetan 0.5 ug/ml.
Consider `COc1ccc(S(=O)(=O)Nc2cccnc2Nc2ccc(O)cc2)cc1`, for which the “growth inhibition” value amounted to 0.51.

On to `C[C@]12CCC(=O)C=C1CC[C@@H]1[C@@H]2[C@@H](O)C[C@@]2(C)[C@H]1CC[C@]2(O)C(=O)CO` [Hydrocortisone (Cortisol)], for which the “growth inhibition” value stood at 0.317.

For `COc1cc(OC2CCN(C)CC2)ccc1Nc1ncc2c(n1)n(C1CCCC1)c(=O)n2C`, the “growth inhibition” value was determined as 0.453.

Turning to `Nc1nc(F)nc2c1ncn2[C@@H]1O[C@H](CO)[C@@H](O)[C@@H]1O` [Fludarabine (Fludara)], the “growth inhibition” value was 0.573.

Take `Nc1nc(Nc2ccc(S(N)(=O)=O)cc2)nn1C(=O)c1c(F)cccc1F`: the “growth inhibition” value came out at 0.611.

For the molecule `Nc1ncn([C@@H]2O[C@H](CO)[C@@H](O)[C@H]2O)c(=O)n1` [Azacitidine (Vidaza)], the “growth inhibition” value stood at 0.362.

With `COc1cc2nccc(Oc3ccc(NC(=O)NC4CC4)c(Cl)c3)c2cc1C(N)=O` [E7080 (Lenvatinib)], the “growth inhibition” value amounted to 0.454.

Regarding `Nc1ccn([C@@H]2O[C@H](CO)[C@@H](O)[C@@H]2O)c(=O)n1` [Cytarabine], the “growth inhibition” value amounted to 0.793.

Consider `Nc1cccc2c1C(=O)N(C1CCC(=O)NC1=O)C2=O` (centres undefined) [Pomalidomide], for which the “growth inhibition” value came out at 0.434.

Consider `CN(C)c1nc(N(C)C)nc(N(C)C)n1` [Altretamine (Hexalen)], for which the “growth inhibition” value stood at 0.312.

For the molecule `Cc1[nH]c(/C=C2\C(=O)Nc3ccc(S(=O)(=O)N(C)c4cccc(Cl)c4)cc32)c(C)c1C(=O)N1CCN(C)CC1`, the “growth inhibition” value was determined as 0.528.

Take `O=C(O[C@@H]1Cc2c(O)cc(O)cc2O[C@@H]1c1cc(O)c(O)c(O)c1)c1cc(O)c(O)c(O)c1` [(-)-Epigallocatechin gallate]: the “growth inhibition” value is 0.47.

As to `CCc1c2c(nc3ccc(OC(=O)N4CCC(N5CCCCC5)CC4)cc13)-c1cc3c(c(=O)n1C2)COC(=O)[C@]3(O)CC` [Irinotecan HCl Trihydrate (Campto)], the “growth inhibition” value was found to be 0.699.

Regarding `S=C(NCc1ccc2c(c1)OCO2)N1CCN(c2ncnc3c2oc2ccccc23)CC1` [Amuvatinib (MP-470)], the “growth inhibition” value is 0.661.

For the molecule `COc1ccc2c3n(c(=NC(=O)c4cccnc4)nc2c1OC)CCN3`, the “growth inhibition” value is 0.551.

For the molecule `C#Cc1cccc(Nc2ncnc3cc(OCCOC)c(OCCOC)cc23)c1` [Erlotinib HCl], the “growth inhibition” value amounted to 0.788.

Take `Cc1ccc(-c2cc(C(F)(F)F)nn2-c2ccc(S(N)(=O)=O)cc2)cc1` [Celecoxib]: the “growth inhibition” value worked out at 0.453.

As to `N#CC[C@H](C1CCCC1)n1cc(-c2ncnc3[nH]ccc23)cn1`, the “growth inhibition” value is 0.376.

As for `CCc1cncnc1N1CCN(Cc2nc3ccc(C(F)(F)F)cc3[nH]2)CC1`, the “growth inhibition” value came to 0.542.

As for `CCN(CC)C(=S)SSC(=S)N(CC)CC` [Disulfiram (Antabuse)], the “growth inhibition” value came to 0.394.

For the molecule `CC(C)[C@H](C(=O)Nc1ccc(C(=O)NO)cc1)c1ccccc1`, the “growth inhibition” value is 0.937.

In the case of `CC(=O)O[C@]1(C(C)=O)CC[C@H]2[C@@H]3C=C(C)C4=CC(=O)CC[C@]4(C)[C@H]3CC[C@@]21C` [Megestrol Acetate], the “growth inhibition” value was 0.525.

Regarding `COc1cc2ncnc(Nc3cccc(Br)c3)c2cc1OC`, the “growth inhibition” value worked out at 0.487.

For `N#Cc1ccc(C(c2ccc(C#N)cc2)n2cncn2)cc1` [Letrozole], the “growth inhibition” value was 0.409.

Regarding `CC(=O)c1c(C)c2cnc(Nc3ccc(N4CCNCC4)cn3)nc2n(C2CCCC2)c1=O`, the “growth inhibition” value is 0.426.

`COc1cccc2c1C(=O)c1c(O)c3c(c(O)c1C2=O)C[C@@](O)(C(=O)CO)C[C@@H]3O[C@H]1C[C@H](N)[C@H](O)[C@H](C)O1` [Doxorubicin (Adriamycin)]: the “growth inhibition” value was 0.952.

Regarding `CC(C)(C)c1[nH]cnc1/C=c1\[nH]c(=O)/c(=C/c2ccccc2)[nH]c1=O` [NPI-2358 (Plinabulin)], the “growth inhibition” value is 0.972.

On to `COc1cc(Nc2ncc3c(n2)-c2ccc(Cl)cc2C(c2c(F)cccc2OC)=NC3)ccc1C(=O)O` [MLN8237 (Alisertib)], for which the “growth inhibition” value was 0.845.

Regarding `O=c1[nH]cc(F)c(=O)[nH]1` [Adrucil (Fluorouracil)], the “growth inhibition” value turned out to be 0.493.

Turning to `CC(C)c1ccc(Cn2ccc3c4c(N)nc(NC5CC5)nc4ccc32)cc1`, the “growth inhibition” value is 0.786.

With `CC/C(=C(\c1ccccc1)c1ccc(OCCN(C)C)cc1)c1ccccc1` [Tamoxifen Citrate (Nolvadex)], the “growth inhibition” value stood at 0.788.

On to `Cn1cc(C2=C(c3ccc(Cl)cc3Cl)C(=O)NC2=O)c2ccccc21`, for which the “growth inhibition” value was 0.502.

Turning to `c1ccc(-c2nn3c(c2-c2ccnc4cc(OCCN5CCOCC5)ccc24)CCC3)nc1`, the “growth inhibition” value is 0.439.

Regarding `O=C(NCCS(=O)(=O)c1ccc(C(F)(F)F)cn1)c1ccc(Cl)cc1`, the “growth inhibition” value worked out at 0.517.

As to `Cc1ccc(S(=O)(=O)C=CC#N)cc1`, the “growth inhibition” value was determined as 0.47.

Turning to `CCC1=C[C@@H]2CN(C1)Cc1c([nH]c3ccccc13)[C@@](C(=O)OC)(c1cc3c(cc1OC)N(C)[C@H]1[C@@](O)(C(=O)OC)[C@H](OC(C)=O)[C@]4(CC)C=CCN5CC[C@]31[C@@H]54)C2` [Vinorelbine (Navelbine)], the “growth inhibition” value is 0.982.

Take `Cc1cc(Nc2cc(N3CCN(C)CC3)nc(/C=C/c3ccccc3)n2)n[nH]1`: the “growth inhibition” value was 0.36.

For `CN(N=O)C(=O)N[C@@H](C=O)[C@@H](O)[C@H](O)[C@H](O)CO` [Streptozotocin (Zanosar)], the “growth inhibition” value is 0.481.

The record behind these values is the supplement of paper PMC6897291.
